We go through three sequences from article PMC8384837, “Expanding the binding specificity for RNA recognition by a PUF domain”.

The assay has as its target PUM1 PUF domain R5-RSN (Homo sapiens, UniProt Q14671 828-1176, C1007R;R1008S;Q1011N). The assay is described as follows: yeast three-hybrid, YBZ-1, SC-Leu-His + 0.5 mM 3-AT, 4 days. The following applies: tags: N-Gal4 AD-HA kept; label: inside an RPR1-promoter hybrid RNA with tandem MS2 sites; ssRNA. In outline:
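Matching RNA elements and Pumilio-1 PUF domain libraries, randomized at the three base-contacting residues of every repeat, were co-expressed from a centromeric plasmid in strain YBZ-1 (LexA–MS2 coat fusion, HIS3 reporter). The repeat regions were PCR-amplified and Illumina-sequenced from cells grown four days on SC-Leu (input) or SC-Leu-His + 0.5 mM 3-AT (selection). The interaction score is the log change in variant frequency from input to selection. It is computed in log2, with a pseudocount of 1 for absent variants.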
As to “GGCUAGAACUAGUGGAUCCCCCGGCGCCCGGCGGCUCGAGCCCGGGUAAGUGUAAAUAGUCUGCAUGCCGCCGGGCGCCAUGCCUGCAGGUCGACUCUAGAAAACAUG”, the binding signal was 0.8 log2 enrichment (interaction score).
Consider “GGCUAGAACUAGUGGAUCCCCCGGCGCCCGGCGGCUCGAGCCCGGGUAAGUGUUAAUAGUCUGCAUGCCGCCGGGCGCCAUGCCUGCAGGUCGACUCUAGAAAACAUG”, for which the binding signal was 3.26 log2 enrichment (interaction score).
For “GGCUAGAACUAGUGGAUCCCCCGGCGCCCGGCGGCUCGAGCCCGGGUAAGUGUCAAUAGUCUGCAUGCCGCCGGGCGCCAUGCCUGCAGGUCGACUCUAGAAAACAUG” the value was 3.76 log2 enrichment (interaction score).
